# Measurements reported in PubChem BioAssay (NCATS).
# Inconclusive results are not listed. Where a call stands in place of a potency, no number is given. Active and inactive are the calls of the source. The call rests on the fitted dose curve; in most records, active means well fitted inhibition curve with a large enough effect; inconclusive means small, poorly fitted or top-dose-only effect, or effect the other way; inactive means flat fitted curve, though single readings scatter.
# Target: ATPase family AAA domain-containing protein 5 (Homo sapiens) (UniProt Q96QE3)
# Sequence (Q96QE3 whole entry, looked up, the tested form may be a part): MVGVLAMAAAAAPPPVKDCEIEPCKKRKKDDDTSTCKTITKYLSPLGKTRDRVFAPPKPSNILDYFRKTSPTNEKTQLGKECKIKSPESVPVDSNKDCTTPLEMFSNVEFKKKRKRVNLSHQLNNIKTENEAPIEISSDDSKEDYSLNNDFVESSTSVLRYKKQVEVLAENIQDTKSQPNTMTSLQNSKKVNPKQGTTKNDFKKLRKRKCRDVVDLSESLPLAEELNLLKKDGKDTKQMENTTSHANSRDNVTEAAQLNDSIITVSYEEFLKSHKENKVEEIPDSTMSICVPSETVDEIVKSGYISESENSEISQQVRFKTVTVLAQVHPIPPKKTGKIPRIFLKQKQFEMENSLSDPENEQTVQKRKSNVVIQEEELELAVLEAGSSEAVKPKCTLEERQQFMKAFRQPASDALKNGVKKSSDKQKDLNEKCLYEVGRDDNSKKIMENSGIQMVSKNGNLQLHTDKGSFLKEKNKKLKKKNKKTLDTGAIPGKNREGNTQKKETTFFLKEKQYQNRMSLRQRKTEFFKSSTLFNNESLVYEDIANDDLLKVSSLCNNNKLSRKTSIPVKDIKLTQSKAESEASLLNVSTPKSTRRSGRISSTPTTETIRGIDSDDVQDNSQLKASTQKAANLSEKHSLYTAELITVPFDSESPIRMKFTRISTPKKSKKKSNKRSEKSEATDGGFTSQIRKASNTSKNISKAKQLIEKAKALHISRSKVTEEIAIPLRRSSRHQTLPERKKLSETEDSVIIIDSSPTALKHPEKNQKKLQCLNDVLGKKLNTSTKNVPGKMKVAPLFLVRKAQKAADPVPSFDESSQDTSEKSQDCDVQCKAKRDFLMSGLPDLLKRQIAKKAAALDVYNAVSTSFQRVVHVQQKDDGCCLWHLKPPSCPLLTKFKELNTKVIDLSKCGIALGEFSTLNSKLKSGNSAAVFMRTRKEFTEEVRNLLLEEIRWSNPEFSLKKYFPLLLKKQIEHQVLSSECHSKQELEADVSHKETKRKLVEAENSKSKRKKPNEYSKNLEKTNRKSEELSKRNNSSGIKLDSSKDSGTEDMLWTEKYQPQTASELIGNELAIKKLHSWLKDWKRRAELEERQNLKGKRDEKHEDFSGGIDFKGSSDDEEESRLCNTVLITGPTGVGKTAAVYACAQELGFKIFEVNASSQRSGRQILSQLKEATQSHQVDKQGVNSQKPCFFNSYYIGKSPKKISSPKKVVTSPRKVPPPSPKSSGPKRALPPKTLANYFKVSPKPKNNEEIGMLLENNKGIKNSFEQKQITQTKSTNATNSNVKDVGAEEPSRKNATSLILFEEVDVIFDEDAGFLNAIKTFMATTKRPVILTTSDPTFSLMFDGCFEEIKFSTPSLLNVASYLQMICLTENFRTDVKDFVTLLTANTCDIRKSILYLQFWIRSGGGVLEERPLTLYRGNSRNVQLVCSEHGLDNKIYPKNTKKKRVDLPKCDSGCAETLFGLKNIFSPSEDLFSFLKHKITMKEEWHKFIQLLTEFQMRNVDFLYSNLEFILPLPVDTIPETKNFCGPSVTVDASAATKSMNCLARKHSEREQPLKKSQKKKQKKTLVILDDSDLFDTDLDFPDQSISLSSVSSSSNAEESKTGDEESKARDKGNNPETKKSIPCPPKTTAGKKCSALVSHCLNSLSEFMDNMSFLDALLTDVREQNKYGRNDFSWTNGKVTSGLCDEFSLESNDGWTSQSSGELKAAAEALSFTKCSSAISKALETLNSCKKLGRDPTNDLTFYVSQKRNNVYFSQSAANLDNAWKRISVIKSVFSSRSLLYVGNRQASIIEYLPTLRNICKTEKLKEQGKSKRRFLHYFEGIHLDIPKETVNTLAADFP
# Test: Validation screen for small molecules that inhibit ELG1-dependent DNA repair in human embryonic kidney (HEK293T) cells expressing luciferase-tagged ELG1 (AID 493107); further: nearly all actives have a fitted effect of over 70% in size
# Settings: HEK293T ELG1-luciferase level, luminescence, 5-fluorouridine co-treatment, 16 h; series mostly up to 46.1 µM
# Description: NIH Molecular Libraries Probe Production Network [MLPCN]
# NIH Chemical Genomics Center [NCGC]
# Assay Provider: Kyungjae Myung, NHGRI, NIH
# Keywords: MLPCN, qHTS, NCGC, genotoxicity, cancer
# Cancer cells divide rapidly compared to normal cells in the body. During cell division, cancer cells need to duplicate their genome by DNA replication. The failure of genome duplication leads to cancer cells' death. Therefore, inhibitors of DNA replication could specifically kill cancer cells. Based on this concept, many chemotherapeutic agents were developed and have been used to treat cancer patients. However, there are a limited number of agents available in the clinical setting, and some of those that do exist have low efficacy and severe side effects. Therefore, if we can find the compounds that effectively block DNA replication either by directly damaging DNA or by inhibiting other cellular mechanisms, the options for cancer treatment will be broadened. With this in mind, we developed a quantitative high-throughput ELG1-luciferase reporter gene assay. Small molecules that specifically block ELG1 function in response to DNA damage can be identified by monitoring the suppression of luciferase activity. Since ELG1 defines a pathway for repairing DNA damage, agents blocking ELG1 function can be used to sensitize cancer cells to chemotherapeutic agents whose mechanism of action involves the induction of DNA damage.
# For genotoxicity screening, 2,000 cells in 4 uL/well were dispensed into white, solid-bottom 1536-well plates using a solenoid-based dispenser. Following transfer of 1 uL 5-Fluorouridine and 23 nL compound or DMSO vehicle by a pin tool, the plates were incubated 16 hr at 37 °C and 5% CO2. 5 ul ONE-Glo (Promega) was then added to each plate and following a 30 min incubation at room temperature, luciferase activity was quantified on a ViewLux CCD-based plate reader.
# Potency means the concentration at half of the fitted maximal effect.
row,Structure (SMILES),Potency
1,Cc1ccccc1CNc1ncnc2c1ncn2C1OC(CO)C(O)C1O (stereo not given),13 µM (active)
2,O=C(O)CCCC[C@@H]1CCSS1,inactive
3,Cn1c(=O)c2[nH]c(-c3ccccc3)nc2n(C)c1=O,inactive
4,NC(=S)NCCC[C@H](N)C(=O)O,inactive
5,C=CC(=O)c1ccc(CCCCCC)cc1,inactive
6,N=c1ccn2c(n1)O[C@H]1[C@H](O)[C@@H](CO)O[C@H]12,inactive
7,CN1[C@@H](CC(=O)c2ccccc2)CCC[C@H]1C[C@H](O)c1ccccc1,inactive
8,N#C/C(=C\c1ccc(O)c(O)c1)C(=O)c1ccc(O)c(O)c1,inactive
9,NCCSSCCN,inactive
10,COc1cc(SC)ccc1C(=O)N1CCC(Cc2ccccc2)CC1,inactive
11,Cc1nc2sccn2c(=O)c1CCN1CCC(=C(c2ccccc2)c2ccc(F)cc2)CC1,inactive
12,CC(N)C(=O)OC(C)(C)Cc1ccc(Cl)cc1 (stereo not given),inactive
13,Nc1nc(SCc2ccc([N+](=O)[O-])cc2)c2ncn([C@@H]3O[C@H](CO)[C@@H](O)[C@H]3O)c2n1,0.146 µM (active)
14,CCCCC#Cc1nc(NC)c2ncn([C@@H]3O[C@H](CO)[C@@H](O)[C@H]3O)c2n1,inactive
15,O=C(O)c1cc(=O)c2c(Cl)cc(Cl)cc2[nH]1,inactive
16,CC(C)NC[C@H](O)COc1cccc2[nH]ccc12,inactive
17,CC1(C)CCC=[N+]1[O-],inactive
18,O=C(O)CC1CC(c2ccccc2)=NO1 (stereo not given),inactive
19,C[N+](C)(CCCCCC[N+](C)(C)CCCN1C(=O)c2cccc3cccc(c23)C1=O)CCCN1C(=O)c2cccc3cccc(c23)C1=O,inactive
20,OCC1O[C@H](O)C(Cl)C(O)C1O (stereo not given in full),inactive

row,Structure (SMILES),Potency
1,Nc1nc(Cl)nc2c1ncn2[C@@H]1O[C@H](COP(=O)(O)OP(=O)(O)OP(=O)(O)O)[C@@H](O)[C@H]1O,inactive
2,O=C(Nc1cccc(C(=O)Nc2ccc(S(=O)(=O)O)c3cc(S(=O)(=O)O)cc(S(=O)(=O)O)c23)c1)Nc1cccc(C(=O)Nc2ccc(S(=O)(=O)O)c3cc(S(=O)(=O)O)cc(S(=O)(=O)O)c23)c1,inactive
3,COC1=C(OC)C(=O)c2ccccc2C1=O,inactive
4,CCN(CC)c1ncnc2c1ncn2[C@@H]1O[C@H](COP(=O)(O)OP(=O)(O)C(Br)(Br)P(=O)(O)O)[C@@H](O)[C@H]1O,inactive
5,CC(C)NC[C@@H](O)c1ccc(O)c(O)c1,inactive
6,CN1CCc2cc(O)c(O)cc2C(c2ccccc2)C1 (stereo not given),inactive
7,NC(CCCP(=O)(O)O)C(=O)O (stereo not given),inactive
8,NCCNC(=O)c1ncsc1-c1cccc(F)c1,inactive
9,CCCC1(C)C(C#N)(C#N)C1(C#N)C#N,16.4 µM (active)
10,N#C/C(=C\c1ccc(O)c(O)c1)C(=O)NCc1ccccc1,inactive
11,C[N+]1(C)C2CC(OC(=O)[C@H](CO)c3ccccc3)CC1C1OC12 (stereo not given in full),inactive
12,CC(C)NCC(O)COc1cccc2ccccc12 (stereo not given),inactive
13,O=[N+]([O-])c1ccc(CSc2ncnc3c2ncn3[C@@H]2O[C@H](CO)[C@@H](O)[C@H]2O)cc1,0.0206 µM (active)
14,C=C[C@H]1CN2CC[C@@H]1C[C@@H]2[C@@H](O)c1ccnc2ccc(OC)cc12,inactive
15,CN(C)C(N)=NCCC[C@H](N)C(=O)O,inactive
16,C[N+](C)(C)CCOP(=O)(O)OP(=O)([O-])OC[C@H]1O[C@@H](n2ccc(N)nc2=O)[C@H](O)[C@@H]1O,inactive
17,CC1OC1P(=O)(O)O (stereo not given),inactive
18,CCCCC/C=C\CC(O)/C=C/c1cccc(CC(O)CCCCO)n1 (stereo not given),inactive
19,CN(C)CCCO[C@@H]1[C@H]2OC(C)(C)O[C@H]2O[C@@H]1[C@H](O)CO,inactive
20,COc1cc2c(CCNC(C)=O)c[nH]c2cc1Cl,inactive
